Sampled rows, rich in hits. Any-hit rate of the full collection: about 1.7%.
GLP1R inv ag = inverse agonists of human GLP-1 receptor; P43220; HEK293 GLP-1R CRE-luciferase, luminescence, 24 h; GLP-1R form is constitutively active; Potency, µM (doses to about 38.3 µM), for the others: at the top dose activity change, negative = inhibition, most hits filed as inhibitors; 410,000 tested, 1.6% active; further: on the % scale 0 is the no-effect control and ±100 the full control effect; nearly all actives have a fitted effect of over 55% in size
Target sequence (P43220 whole entry, looked up): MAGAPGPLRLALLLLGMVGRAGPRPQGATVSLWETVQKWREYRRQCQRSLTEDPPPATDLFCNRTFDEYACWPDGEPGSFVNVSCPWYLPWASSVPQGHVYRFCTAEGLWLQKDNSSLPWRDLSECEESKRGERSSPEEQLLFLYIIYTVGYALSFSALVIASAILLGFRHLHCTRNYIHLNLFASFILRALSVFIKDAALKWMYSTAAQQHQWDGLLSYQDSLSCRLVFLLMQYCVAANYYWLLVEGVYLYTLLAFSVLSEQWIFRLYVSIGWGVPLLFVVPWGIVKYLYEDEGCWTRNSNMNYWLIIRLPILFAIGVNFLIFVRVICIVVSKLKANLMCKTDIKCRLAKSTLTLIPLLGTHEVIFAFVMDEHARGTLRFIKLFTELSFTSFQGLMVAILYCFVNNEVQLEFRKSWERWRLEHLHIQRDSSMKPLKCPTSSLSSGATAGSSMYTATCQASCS
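HEK293 cells stably co-expressing constitutively active GLP-1R and a cAMP-responsive luciferase reporter were seeded in DMEM with 10% Nu serum, given compounds after 12 h, and incubated 24 h at 37 deg C. Luminescence was then read.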
PTHR1 ag = activates the human parathyroid hormone receptor PTHR1; Q03431; HEK293 GP2 PTHR1 cells, GloSensor cAMP luminescence, 1 h; Potency, µM (highest dose often 115 µM), for inactives: at the top dose activation, most hits filed as activators; 410,000 tested, 0.075% active; further: nearly all actives have a fitted effect of over 55% in size
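HEK-293-derived GP2 cells expressing PTHR1 and a GloSensor cAMP reporter, 3,000/well, plated overnight, given luciferin plus IBMX (each 0.5 mM as added) for 1 h at 37 °C, then compound for 1 h at 37 °C. Luminescence was read after 15 min at room temperature.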
HEK293 tox = cytotoxicity in counter-screen for GLP-1R inverse agonists; 410,000 tested, 0.13% active; HEK293 cAMP-luciferase reporter cells, luminescence, 24 h; Potency, µM (titrated, usually from 38.3 µM), for the others: at the highest dose activity change, negative = inhibition, most hits filed as inhibitors;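 further: loss of luciferase light is scored as toxicity; on the % scale 0 is the no-effect control and ±100 the full control effect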
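Here, cytotoxicity is scored as loss of luminescence. The MLSMR collection was tested on cells seeded in medium containing 10% Nu serum, with a 24 hr compound exposure preceded by 12 hours of culture.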
GLP-1R agonist = activates the human GLP-1 receptor; P43220; Potency, µM (series often up to 45.6 µM), for the others: at the top dose activation, most hits filed as activators; 380,000 tested, 0.007% active; AID 624172; HEK293 GLP-1R CRE-luciferase, luminescence, 4-6 h; cells express a hypersensitive GLP-1R form; further: % of control where 0% means no effect
Starred values were filed as active, the others as inactive; i = inactive; ? = inconclusive; . = not tested or not shown; [ ] = remark or other dose. The call rests on the fitted dose curve; in most records, active means well fitted curve in the direction sought with a large enough effect; inconclusive means small, poorly fitted or top-dose-only effect, or another doubt; inactive means no such curve, though single readings can be large; an effect the other way counts as inactive or inconclusive. Potency means the concentration at half of the fitted maximal effect.

SMILES	GLP1R inv ag	PTHR1 ag	HEK293 tox	GLP-1R agonist
Clc1ccc(/C=N\Nc2ccccc2)cc1	4µM*	-1%	-16%	-5%
Cc1cc(C)c(CN2CCN(CCCn3cnc(C(=O)Nc4ccc(C)c(C)c4)n3)CC2)c(C)c1	13µM*	-19%	?	0%
CC(NC(=O)CSCc1ccc(Br)cc1)c1ccccc1 (centres undefined)	7.1µM*	-44%	1%	14%
CN(C)CCOC1=Cc2ccccc2Sc2ccc(Cl)cc21	.	.	.	20%
CCCc1ccc(C(=O)NNC(=O)c2ccc(Cl)cc2)cc1	0%	i	-13%	1%
COc1ccc(CC2(CO)CCN(Cc3cccc4nccnc34)CC2)cc1	-2%[7.66 µM]	i	-4%[7.66 µM]	5%
COc1ccc(C(=O)NC(c2ccccc2Cl)c2cc(Cl)c3cccnc3c2O)cc1 (centres undefined)	1.8µM*	i	-8%	.
Cn1cc(C(=O)N/N=C/c2c(O)ccc3ccccc23)ccc1=O	3.2µM*	i	53%	0%
O=C(N/N=C/c1ccccc1[N+](=O)[O-])c1ccc2c(c1)OCCO2	-14%	-29%	-6%	11%
COc1cc(OC)c(N(C)C(=O)C2CCCN(c3ncnc4c3nc3n4CCCCC3)C2)cc1Cl (centres undefined)	5%	-1%	13%	.
CCc1c(C#N)c(SCCC(=O)Nc2ccc(C)cc2)nc2c1C(=O)CC(C)(C)C2	2.8µM*	-1%[57.5 µM]	-7%	-17%
CCN(C(=O)c1cn(CC)c(=O)c2cc(OC)c(OC)cc12)c1ccc(C)c(C)c1	2%	i	-4%	5%
COc1ccc(-c2csc3ncnc(N4CCN(c5ccccc5OC)CC4)c23)cc1	10µM*	i	-10%	13%
CCOc1ccc(OCC)c(NC(=O)CN(C)S(=O)(=O)c2ccc3[nH]c(=O)oc3c2)c1	-8%	i	-13%	.
CN(C)c1ccc(C(=O)Nc2nc3c(s2)CCCC3)cc1	11µM*	-50%	-2%	-1%
CC(=O)OCC(=O)[C@@]1(O)[C@H](C)C[C@H]2C3C[C@H](F)C4=CC(=O)C=CC4(C)C3[C@@H](O)CC21C (some centres undefined)	.	.	.	-4%
CCCn1nc(C(=O)Nc2nc(-c3ccccn3)cs2)c2ccccc2c1=O	?	-20%	5µM*	-5%
O=C(Nc1ccc(Cn2cccn2)cc1)c1ccc(COc2ccc(Br)cc2)cc1	4%	-8%	5%	-7%
CCOc1cc(CNCCO)cc(Br)c1OCc1ccccc1	6.3µM*	-1%	-28%	7%
CCC1=Nc2cc(C(=O)NCc3ccc(C)cc3)ccc2Sc2ccc(C)cc21	7.1µM*	i	-20%	.
O=C(N/N=C/c1cc([N+](=O)[O-])ccc1O)c1ccc2c(c1)OCCO2	?	i	3.5µM*	-2%
Cc1cc(OC(C)C(=O)N(Cc2ccc(N(C)C)cc2)Cc2ccco2)ccc1Cl (centres undefined)	3%	-37%	5%	.
COc1ccc(-c2nc3ccccc3n2Cc2ccc(Cl)cc2)cc1	10µM*	i	-2%	.
Cc1ccccc1C(=O)NCc1nc2cccnc2n1Cc1ccccc1	-1%	i	9%	.
CCOc1ccc(NC(=O)CSc2oc(-c3ccco3)nc2S(=O)(=O)c2ccc(Cl)cc2)cc1	4%	-15%	8%	.
SMILES	GLP1R inv ag	PTHR1 ag	HEK293 tox	GLP-1R agonist
CCc1ccc(CNC(=O)CSc2cc(=O)n(C)c3ccc(Cl)cc23)cc1	-1%	-17%	1%	1%
O=C(COC(=O)c1ccc2[nH]c3c(c2c1)CCCC3)Nc1ccccc1Cl	11%	i	-4%	2%
CCN(CC)CC(O)Cn1c(C)c(-c2ccccc2)c2cc([N+](=O)[O-])ccc21 (centres undefined)	4.5µM*	i	?	2%
CC(=O)Nc1sc2c(c1C#N)CCCC2	13%	i	18%	12%
Cc1ccc(SC[C@H](C)CN2CC[C@H](C)CCC2=O)cc1	?	-2%	1%	3%
CC1CCN(CCCCOc2ccccc2[N+](=O)[O-])CC1	-1%	24%	8.9µM*	0%
NC(N)=NCCCC(N)C(=O)O (centres undefined)	.	.	.	-4%
CCOC(=O)C1=C(N)Oc2cc(O)ccc2C1c1ccc([N+](=O)[O-])cc1 (centres undefined)	10µM*	-7%	-7%	7%
CCOC(=O)c1c(C)[nH]c(N=Nc2ccc(C)cc2)c1C	?	-40%	?	23%
Cc1ccc([C@H]2C(C(=O)O)=CC[C@@H](c3ccc(Cl)c(Cl)c3)N2S(=O)(=O)c2ccc(C)cc2)cc1	10µM*	-11%	-11%	-2%
COc1ccc(-n2c(-c3ccco3)nc3c(cnn3-c3ccc(C)cc3)c2=O)cc1	2%	-35%	-6%	11%
NS(=O)(=O)c1ccc(NC(=O)Nc2ccc(C(F)(F)F)cc2)cc1	5µM*	-15%	-12%	5%
Cc1cc(N2CCCC2)nc2ccc(NC(=S)NCCCN3CCC(C)CC3)cc12	5µM*	i	?	-2%
CCCCC[C@@H](C)N1C[C@H](COCc2ccccc2)Oc2cc(N3CCC[C@@H]3CO)ccc2S1(=O)=O	11µM*	-40%	-14%	0%
S=C(Nc1ccc(Cl)c(Cl)c1)NC1CCCCC1	-16%	-9%[57.5 µM]	13µM*	6%
CCOC(=O)C(=NCCCN(C)C)NNc1ccc(Br)cc1	4µM*	24%	?	-1%
CCN(CC)c1ccc(/C=N/N(c2ccccc2)c2ccccc2)c(O)c1	6.3µM*	-36%	22%	-2%
COc1ccc2c(=O)c(C)c(-c3ccccc3)oc2c1CN(C)C	.	.	.	3%
CCS(=O)(=O)N1CCc2cc(C(=O)Nc3ccc(Br)cc3F)ccc21	-24%	-31%	-21%	.
Cc1cc(C)c(S(=O)(=O)N2CCCCC2)cc1N(C)S(=O)(=O)c1ccc(Cl)cc1	13µM*	-15%	-8%	-3%
CC1(C)CC(=O)CC2(C1)NCC(c1ccccc1)c1c2[nH]c2ccccc12 (centres undefined)	10µM*	-59%	-12%	8%
O=C1CCCCC1Sc1nnc(-c2ccc3c(c2)OCO3)o1 (centres undefined)	3.2µM*	-30%	-7%	-5%
O=C(Oc1cccc2cccnc12)c1cccc(-n2cnnn2)c1	0%	i	-5%	-3%
COc1ccc(NCc2cc3ccc(OC)cc3n(CC(=O)Nc3cccc(OC)c3)c2=O)cc1	-2%	11%	0%	-3%
Cc1ccc(-n2nnnc2SCC(=O)Nc2cc(C)on2)c(C)c1	9%	i	?	0%
Cc1cc(N2CCN(C)CC2)nc2ccc(NC(=S)NCCN3CCc4ccccc4C3)cc12	?	-9%	-17%	21%
